Measurements as given in PubChem BioAssay (EPA / NIEHS).
Results filed as inconclusive are left out. Active and inactive are the calls of the source. The calls were made as follows, unless noted: active = hit-call score of the fitted dose curve at least 0.9, where 1 is the maximum; inactive = score below 0.9. Peptide text beside a SMILES is read from it.

Tests used:
[1] = CCTE_Harrill_HTTr_CellCount_MCF7: CCTE's Cell Proliferation Assessment for the High-Throughput Transcriptomics (HTTr) Platform, Harrill Lab (AID 2284012; active = hit-call score of the fitted dose curve at least 0.9, where 1 is the maximum;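 also: cells exposed to compound for six hours; intended direction is loss of nuclei count meaning fewer cells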)
How it was run: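 Cell count served as viability reporter: loss of Hoechst-stained nuclei, counted by high content imaging, marks decreased growth or survival. Exposure was 6 h in MCF-7 cells across eight concentrations, with DMSO as baseline.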

[2] = CCTE_Shafer_MEA_acute_burst_number: CCTE's Neural Acute Assay for Single-Electrode Bursts, Shafer Lab (AID 2284013)
How it was run: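 Primary rat cortical neurons on 16-electrode MEA wells, DIV 13 or 15, exposed to compound (0.03-40 uM; ≥3 wells); 40-min recordings at 37 C before and after treatment. Burst count expressed as percent change from baseline, DMSO as negative control.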

[3] = CCTE_Shafer_MEA_acute_burst_duration_mean: CCTE's Neural Acute Assay for Mean Burst Duration, Shafer Lab (AID 2284014);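 also: hits are decreases in mean burst duration relative to DMSO controls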
How it was run: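 Mean burst duration was compared between a 40 min baseline and a 40 min recording in the presence of compound (0.03-40 uM, 37 C), giving percent change per well. Cultures were rat cortical neurons at DIV 13 or 15; wells needed ≥10 active electrodes.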

[4] = CCTE_Shafer_MEA_acute_interburst_interval_mean: CCTE's Neural Acute Assay for Mean Interburst Interval, Shafer Lab (AID 2284016);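 also: percent change of mean interburst interval versus each well's own pre-dose baseline; curves fitted for decrease in interburst interval relative to DMSO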
How it was run: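 Rat primary cortical neurons on 48-well MEAs at DIV 13 or 15 were exposed acutely to 0.03-40 uM. Spikes detected at 8x rms noise, 37 C. Mean interburst interval from 40 min recordings expressed as percent change from 40 min pre-treatment baseline.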

[5] = CCTE_Shafer_MEA_acute_burst_percentage_mean: CCTE's Neural Acute Assay for Percentage of Spikes in a Burst, Shafer Lab (AID 2284017);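 as to AC50: curve fitted for loss of signal so potency reflects decreased burst percentage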
How it was run: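 Primary rat cortical neurons on 48-well MEA plates, treated on DIV 13 or 15 at 0.03-40 uM. Spikes detected at 8x rms noise at 37C; percent change from 40-min baseline to 40-min post-dose recording, fitted versus DMSO.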

[6] = CCTE_Shafer_MEA_acute_burst_percentage_std: CCTE's Neural Acute Assay for Standard Deviation of Burst Percentage, Shafer Lab (AID 2284018);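 also: fitted in the negative direction so actives lower burst percentage SD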
How it was run: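 Value is percent change from baseline in the across-electrode SD of spikes-in-bursts percentage, wells with >/= 10 active electrodes. Acute 40-min exposure to 0.03-40 uM on DIV 13 or 15 rat cortical cultures, recorded at 37 C after 40-min baseline.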

[7] = CCTE_Shafer_MEA_acute_per_network_burst_spike_number_mean: CCTE's Neural Acute Assay for Average Number of Spikes in a Network Burst, Shafer Lab (AID 2284019);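 as to AC50: curve fitted for loss of signal so actives reduce spikes per network burst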
How it was run: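 Percent change from baseline in mean spikes per network burst, spikes detected at 8x rms noise. Each compound at 0.03-40 uM in at least three wells of rat cortical cultures, recorded 40 min before and 40 min during exposure.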

[8] = CCTE_Shafer_MEA_acute_per_network_burst_spike_number_std: CCTE's Neural Acute Assay for Standard Deviation of Number of Spikes in a Network Burst, Shafer Lab (AID 2284020);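 also: fitted for decrease in spike-number SD versus DMSO so actives lower it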
How it was run: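 Endpoint: percent change from 40 min baseline in standard deviation of spikes per network burst, after 40 min compound exposure (0.03-40 uM, 37 C). Cortical rat neurons on MEA at DIV 13 or 15; spikes detected at 8x rms noise, 300-5000 Hz band-pass.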

[9] = CCTE_Shafer_MEA_acute_per_network_burst_electrodes_number_mean: CCTE's Neural Acute Assay for Mean Number of Electrodes in a Network Burst, Shafer Lab (AID 2284021);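 also: curves fitted for decreases only so hits reduce electrodes per burst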
How it was run: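 Percent change from baseline in average electrode count per network burst, rat cortical cultures on 48-well MEAs; 40-min recordings each side of exposure, DIV 13 or 15; threshold 8x rms noise; DMSO as negative control.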

[10] = CCTE_Shafer_MEA_acute_network_burst_percentage: CCTE's Neural Acute Assay for Percentage of Network Bursts, Shafer Lab (AID 2284022);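 also: curves fitted for loss so actives lower network burst percentage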
How it was run: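 On DIV 13 or 15, at least three wells of rat cortical neurons per compound are dosed at 0.03-40 uM. Spontaneous firing is detected at 8x rms noise for 40 min before and after dosing at 37 C. The percent change in network-burst spike share is reported.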

[11] = CCTE_Shafer_MEA_acute_cross_correlation_area: CCTE's Neural Acute Assay for Area of Cross Correlation, Shafer Lab (AID 2284024);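 also: area under pooled inter-electrode spike cross-correlation near zero lag as percent change from own baseline; curves fitted for loss of cross-correlation area so actives lower synchrony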
How it was run: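 Extracellular recordings from cultured rat cortical neurons measure network synchrony as cross-correlation area; each well's post-compound value (0.03-40 uM, 40 min) is compared with its own 40 min baseline to give percent change.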

[12] = CCTE_Shafer_MEA_acute_cross_correlation_HWHM: CCTE's Neural Acute Assay for Cross Correlation at Half Width at Half Maximum, Shafer Lab (AID 2284026);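 also: percent change per well from pre-dose baseline in spike cross-correlogram half width; hits are a decrease in cross-correlogram half width relative to DMSO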
How it was run: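 Percent change in cross-correlogram half width at half maximum, narrower meaning more synchrony, was derived per well from paired 40-min recordings before and during exposure to 0.03-40 uM compound in rat cortical cultures at 37 C.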

[13] = CCTE_Shafer_MEA_acute_synchrony_index: CCTE's Neural Acute Assay for Synchrony, Shafer Lab (AID 2284027);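 also: network synchrony index of spontaneous spiking in primary rat cortical neurons on MEAs; fitted for loss of signal so actives lower synchrony relative to DMSO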
How it was run: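 Plates equilibrated 20 min at 37 C, baseline recorded 40 min, compound (0.03-40 uM) added, then 40 min more recorded. Cells: primary rat cortical neurons, DIV 13 or 15. Per-well synchrony index change analysed in negative direction against DMSO.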

[14] = CCTE_Shafer_MEA_dev_firing_rate_mean: CCTE's Neural Network Formation Assay for Mean Firing Rate, Shafer Lab (AID 2284031)
How it was run: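 Steps: seed rat cortical cells (1.5 x 10^5/well) with laminin on PEI-coated MEA; dose day 0; record DIV 5/7/9/12, full media and compound exchange after DIV 5 and 9 recordings; compute well-mean firing rate AUC.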

[15] = CCTE_Shafer_MEA_dev_per_burst_spike_percent: CCTE's Neural Network Formation Assay for Percent of Spikes in a Burst, Shafer Lab (AID 2284032)
How it was run: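 Value is trapezoidal AUC over recordings on days 5, 7, 9 and 12 of the well-mean fraction of spikes falling in single-electrode bursts; rat cortical cultures exposed continuously from plating, treatment renewed DIV 5 and 9, fitted downward against DMSO.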

[16] = molecular target: Estrogen receptor (Homo sapiens) (UniProt P03372); test: CCTE_Deisenroth_AIME_96WELL_LUC_Active: CCTE's 96-well Estrogen Receptor Transactivation Assay with AIME metabolic competence (ERTA luciferase; metabolism positive), Deisenroth Lab (AID 2284023; active = hit-call score of the fitted dose curve at least 0.9, where 1 is the maximum)
Sequence of Estrogen receptor (Homo sapiens) (P03372 whole entry, looked up): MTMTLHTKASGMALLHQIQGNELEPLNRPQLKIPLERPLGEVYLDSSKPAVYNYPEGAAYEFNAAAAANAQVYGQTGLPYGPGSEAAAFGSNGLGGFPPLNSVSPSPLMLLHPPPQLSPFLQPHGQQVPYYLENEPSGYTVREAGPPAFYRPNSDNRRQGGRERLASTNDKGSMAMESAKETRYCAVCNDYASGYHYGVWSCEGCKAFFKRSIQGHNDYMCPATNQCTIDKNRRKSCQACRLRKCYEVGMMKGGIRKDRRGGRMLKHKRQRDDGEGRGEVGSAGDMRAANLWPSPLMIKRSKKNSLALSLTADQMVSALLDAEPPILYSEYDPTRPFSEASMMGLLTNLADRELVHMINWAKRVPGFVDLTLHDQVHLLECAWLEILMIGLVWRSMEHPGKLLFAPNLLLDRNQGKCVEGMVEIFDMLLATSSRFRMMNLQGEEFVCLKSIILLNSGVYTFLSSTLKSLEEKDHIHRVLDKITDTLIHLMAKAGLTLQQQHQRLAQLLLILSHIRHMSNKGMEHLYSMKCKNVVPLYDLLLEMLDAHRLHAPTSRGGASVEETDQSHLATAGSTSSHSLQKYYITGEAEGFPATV
How it was run: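 Metabolism-positive mode: induced rat hepatic S9 in alginate microspheres conditions test solutions (0.002 - 200 uM, 10 points) for 2 hours. VM7Luc4E2 ER luciferase reporter cells then exposed 24 h; positive-direction fit against 17beta-estradiol, n=4 typical.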

[17] = molecular target: Estrogen receptor (Homo sapiens) (UniProt P03372); test: CCTE_Deisenroth_AIME_96WELL_LUC_Inactive: CCTE's 96-well Estrogen Receptor Transactivation Assay without AIME metabolic competence (ERTA luciferase; metabolism negative), Deisenroth Lab (AID 2284025; active = hit-call score of the fitted dose curve at least 0.9, where 1 is the maximum)
How it was run: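 Metabolism-negative arm: chemicals (0.002–200 uM, 10 points) incubated 2 h with alginate-water microspheres, then medium moved onto VM7Luc4E2 cells for 24 h luciferase read-out. Positive direction vs 17beta-estradiol; n≥4 experiments.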

[18] = CCTE_Deisenroth_AIME_96WELL_CTox_Active: Cytotoxicity Assessment (CTOX) in CCTE's 96-well Estrogen Receptor Transactivation Assay with AIME metabolic competence (metabolism positive), Deisenroth Lab (AID 2284028; active = hit-call score of the fitted dose curve at least 0.9, where 1 is the maximum)
How it was run: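 Cytotoxicity in VM7Luc4E2 breast cells after 24 h exposure to medium from a 2 h metabolic pre-incubation with induced rat hepatic S9 in alginate microspheres; fluorescent live-cell protease readout, 10-point series 0.002–200 uM, n=4.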

[19] = CCTE_Deisenroth_AIME_96WELL_CTox_Inactive: Cytotoxicity Assessment (CTOX) in CCTE's 96-well Estrogen Receptor Transactivation Assay without AIME metabolic competence (metabolism negative), Deisenroth Lab (AID 2284029; active = hit-call score of the fitted dose curve at least 0.9, where 1 is the maximum)
How it was run: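 Metabolism-negative mode: alginate-water lids without rat S9, 2 h pre-incubation of 10-point series (0.002 - 200 uM). Conditioned medium on VM7Luc4E2 cells 24 h; loss of fluorescent live-cell protease signal marks cytotoxicity.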

[20] = molecular target: Estrogen receptor (Homo sapiens) (UniProt P03372); test: CCTE_Deisenroth_AIME_384WELL_LUC_Active: CCTE's 384-well Estrogen Receptor Transactivation Assay with AIME metabolic competence (ERTA luciferase; metabolism positive), Deisenroth Lab (AID 2284030; active = hit-call score of the fitted dose curve at least 0.9, where 1 is the maximum)
How it was run: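 Estrogenic luciferase signal in VM7Luc4E2 cells is measured at 24 hour, after chemicals have been preconditioned 2 hours with PB/BNF-induced rat hepatic S9 in alginate. Gain of signal is fitted relative to 17beta-estradiol, across 0.002 - 200 uM.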

Measured: AC50

Cc1c(C(=O)c2c[nH]n(C)c2=O)ccc(S(C)(=O)=O)c1C1=NOCC1
not listed: [16] | [17] | [18] | [19] | [20]
inactive: all other assays above

C1CNCCN1
not listed: [14] | [15] | [16] | [17] | [18] | [19] | [20]
inactive: all other assays above

COc1ccc(-c2coc3cc(O)cc(O)c3c2=O)cc1
active: [16] 2.14 µM | [17] 0.971 µM | [18] 75.9 µM | [19] 156 µM
inactive: [1]

c1ccc(Nc2cccc3ccccc23)cc1
inactive: [6] | [7] | [9]
active: [2] 1.25 µM | [3] 15 µM | [4] 11.7 µM | [5] 4.86 µM | [8] 1.86 µM | [10] 27.8 µM | [16] 17.7 µM | [11] 0.465 µM | [17] 12.7 µM | [12] 5.12 µM | [13] 8.24 µM

COC(=O)c1ccccc1C
inactive: [20]

Nc1nc(N)nc(-c2ccccc2)n1
not listed: [1] | [14] | [15] | [16] | [17] | [18] | [19] | [20]
inactive: all other assays above

COC(=O)[C@H](Cc1ccccc1)NC(=O)[C@@H](N)CC(=O)O (H-Asp-Phe-OMe)
active: [9] 15 µM
not listed: [1] | [16] | [17] | [18] | [19]
inactive: all other assays above

COc1ccc(C(=O)c2ccccc2)c(O)c1
inactive: [1] | [18]
active: [16] 12.6 µM | [17] 18.5 µM

O=C(O)/C=C/c1ccccc1
inactive: [1] | [20]

O=C(Oc1ccccc1)c1ccccc1O
inactive: [1] | [20]

Cc1cccc(C(C)(C)C)c1O
inactive: [16] | [18]
active: [17] 121 µM

Oc1ccc(/C=C/c2cc(O)cc(O)c2)cc1
active: [16] 4.94 µM | [17] 15.2 µM | [18] 70.2 µM | [19] 40.5 µM

CCCCCCCCCCCC(=O)N(C)CC(=O)O
active: [4] 22.8 µM | [5] 20.2 µM | [6] 0.0576 µM | [7] 0.613 µM | [8] 14.6 µM | [9] 2.9 µM | [10] 23.1 µM | [12] 21.6 µM | [13] 21.9 µM
inactive: [2] | [3] | [11]

CC(C)[N+](C)(CCOC(=O)C1c2ccccc2Oc2ccccc21)C(C)C
inactive: [1]

CC(C)C(=O)OCCc1ccccc1
active: [9] 0.0213 µM
not listed: [1] | [14] | [15] | [16] | [17] | [18] | [19] | [20]
inactive: all other assays above

Oc1ccccc1Cc1ccccc1O
inactive: [7] | [8] | [9]
active: [2] 0.159 µM | [3] 7.82 µM | [4] 0.1 µM | [5] 6.16 µM | [6] 8.53 µM | [10] 1.96 µM | [11] 0.156 µM | [12] 5.2 µM | [13] 8.49 µM
